Bioassay records: PubChem BioAssay, National Center for Advancing Translational Sciences (NCATS)
GLS inhibitor – qHTS for Inhibitors of Glutaminase (GLS) | Glutaminase kidney isoform, mitochondrial (Homo sapiens), O94925 | GLS enzymatic activity, qHTS titration | Potency, µM (titrated, usually from 45.5 µM), without a hit: at the highest dose activity change, negative = inhibition, actives largely listed as inhibitors | hit rate 0.21% among 410,000; note: % is set by controls: 0 for no effect and ±100 for the full control effect
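Read-out is an Amplex red fluorescence increase coupled through glutamate oxidase and HRP, measured before and after 30 min room-temperature incubation. hKGA is in 45 mM KH2PO4 (pH 8.2) with 0.02% Tween-20; glutamine added as 1mM solution.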
JMJD2A Tudor – qHTS Assay for Inhibitors of JMJD2A-Tudor Domain. Lysine-specific demethylase 4A (Homo sapiens), O75164. AlphaScreen JMJD2A-Tudor / H3K4me3 peptide binding. Potency, µM (highest dose often 114 µM), inactives show at the top dose activity change, negative = inhibition, hits mostly inhibitors. hit rate 4.4% among 390,000. AID 504339, 2011; note: % is set by controls: 0 for no effect and ±100 for the full control effect; nearly all actives have a fitted effect of over 50% in size
BAZ2B block – qHTS Assay for Inhibitors of BAZ2B; Bromodomain adjacent to zinc finger domain protein 2B (Homo sapiens), Q9UIF8; AlphaScreen BAZ2B-H3K14Ac peptide displacement; Potency, µM (highest dose often 114 µM), without a hit: top-dose activity change, negative = inhibition, hits mostly inhibitors; hit rate 4.4% among 360,000; note: % is set by controls: 0 for no effect and ±100 for the full control effect; nearly all actives have a fitted effect of over 60% in size
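In this displacement format the biotinylated H3(5-23) peptide acetylated at Lys14 serves as ligand at 50 nM, with BAZ2B at 50 nM in PBS pH 7.4 containing 0.01% Tween-20. Donor and acceptor beads are 10 ug/mL final.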
HP1b binding inh – HTS for Inhibitors of HP1-beta Chromodomain Interactions with Methylated Histone Tails; Chromobox protein homolog 1 (Homo sapiens), P83916; AlphaScreen HP1-beta / biotin-H3K9me3 peptide binding; hit rate 0.56% among 390,000; Potency, µM (highest dose often 114 µM), inactives show at the top dose activity change, negative = inhibition, actives largely listed as inhibitors; note: nearly all actives have a fitted effect of over 70% in size
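HP1-beta protein (50 nM final) preincubated 30 min at room temperature with biotinylated H3(1-18)K9me3 peptide (50 nM) in PBS pH 7.4, 0.01% Tween-20, then compound added for 30 min. AlphaScreen streptavidin donor/nickel chelate acceptor beads (10 ug/mL final), 30 min dark, luminescence read.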
G9a inh – qHTS Assay for Inhibitors of Histone Lysine Methyltransferase G9a. Histone-lysine N-methyltransferase EHMT2 (Homo sapiens), Q96KQ7. G9a H3K9 monomethylation, AlphaScreen, 2 h. Potency, µM (series often up to 102 µM), inactives show at the highest dose activity, negative = inhibition, actives largely listed as inhibitors. hit rate 8.8% among 350,000. AID 504332, 2011; note: % is set by controls: 0 for no effect and ±100 for the full control effect; nearly all actives have a fitted effect of over 75% in size
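AlphaScreen detection with an anti-monomethyl H3K9 antibody quantified product after a 2 h room-temperature reaction containing 500 nM biotinylated H3K9 peptide, 20 µM SAM and 20 nM enzyme, which had been preincubated 15 min with compound.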
Numbers without * were called inactive; u = inconclusive; x = no result given; [ ] = another dose, or the depositor's remark. An excerpt weighted towards active compounds, which were near 10% of everything screened. Calls come from the whole dose curve; as a rule, active = well fitted curve in the direction sought with a large enough effect; inconclusive = small, poorly fitted or top-dose-only effect, or another doubt; inactive = no such curve, though single readings can be large; an effect the other way counts as inactive or inconclusive. Potency is the fitted concentration of half-maximal effect.

SMILES	GLS inhibitor	JMJD2A Tudor	BAZ2B block	HP1b binding inh	G9a inh
Cc1cc(C(=O)NCc2ccco2)c2ccccc2n1	-1%	-5%	-14%	29%	u
COc1cccc(/C=C/C(=O)OCC(=O)NCCC2=CCCCC2)c1OC	1%	-6%	x	45%	x
CCCCNc1cc(=O)oc2ccccc12	2%	-9%[57.1 µM]	-4%	42%	14%[12.7 µM]
c1ccc(CNC2=NCCCC2)cc1	8%	u	u	u	14µM*
COCCCn1c(Cc2csc(Nc3ccccc3)n2)nnc1SCC(N)=O	-9%	u	56µM*	-19%	6.3µM*
CC(=O)Nc1ccc(-c2nc3cc(Cl)ccc3o2)cc1	-6%	-19%	-33%	44%	u
COc1ccc(CCNC(=O)/C=C/c2ccco2)cc1OC	20%	-16%	-27%	-15%	14µM*
NC(=O)C1CCN(C(=S)c2ccc(-c3ccc(Br)cc3)o2)CC1	-12%	-11%	-15%	-6%	35µM*
COc1cc(CN2CC(=O)N(c3ccc(C)c(C)c3)C2=S)cc(OC)c1OC	8%	-23%	-4%	8%	-26%
COc1ccc(C(=O)NC2CCCCCCC2)cc1OC	-3%	-6%	x	62%	x
COc1ccc(NC2c3ccccc3C(=O)N2Cc2ccco2)cc1OC (stereo unspecified)	8%	u	u	-10%	u
CCN(C(=O)COC(=O)c1cc(C)n(-c2ccc(F)cc2)c1C)C1CCS(=O)(=O)C1 (stereo unspecified)	-2%	-35%	u	1%	50µM*
CC(=O)Nc1ccc(NC(=O)C(=O)NCC(c2ccco2)N2CCc3ccccc32)cc1 (stereo unspecified)	6%	-16%	-8%	53%	-27%
COc1c(Cl)cc(Cl)cc1CNCc1ccccc1	5%	24%	6%	83%	20%
COc1ccc(C(CNC(=O)c2ccc(-c3ccccc3Cl)o2)N2CCOCC2)cc1 (stereo unspecified)	0%	-35%	u	-9%	45µM*
CCOc1ccccc1NC(=O)C(OC(=O)c1ccccc1O)c1ccccc1 (stereo unspecified)	-1%	-7%	5%	40%	-11%
COc1ccc(NC(=S)NNC(=O)CNc2ccc(Cl)cc2)cc1	16%	-33%	u	-10%	10µM*
COC(=O)C1=C(O)CSC1=Nc1cccc(C(F)(F)F)c1	-11%	-17%	3%	6%	-30%[12.7 µM]
COc1ccc(Nc2ncccc2C(=O)NCc2ccccc2)cc1	-2%	u	u	-3%	-6%[12.7 µM]
O=c1c2c(-c3ccco3)csc2nc(SCc2cn3cccnc3n2)n1-c1ccccc1	2%	-22%[11.4 µM]	0%	-35%	u
CC(c1ccc(F)cc1)n1c(-c2cccs2)n[nH]c1=S (stereo unspecified)	-6%	u	-31%	20%	5µM*
CCc1ccccc1NNC(=O)CCc1ccccc1	u	-7%	-3%	19%	28µM*
COc1ccc(N=Nc2cc(OC)c(N)cc2OC)cc1	-22%	45µM*	x	50µM*	x
CCOC(=O)CSc1nnc(-c2ccc(OC)cc2)o1	-15%	15%	1%	32%	-1%[59 µM]
NC(Cc1ccc(O)c([N+](=O)[O-])c1)C(=O)O (stereo unspecified)	4%	u	50µM*	-5%	u
